Test results from PubChem BioAssay (Tox21).
Results filed as inconclusive are left out. Activity calls are given as the source filed them. Unless noted, calls come from the whole dose curve.

How the values were obtained:
[1] = Nuclear factor erythroid 2-related factor 2/antioxidant responsive element (Nrf2/ARE) small molecule agonists: qHTS cell viability counter screen in human keratinocytes (AID 1919968; active = well fitted curve in the direction sought with a large enough effect in the repeat runs; an effect the other way counts as inactive or inconclusive; note: nearly all actives have a fitted effect of over 55% in size; note: potency is the fitted concentration of half-maximal effect)
Procedure, shortened: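 HaCaT ARE reporter line, 1,500 cells/well; 5 h settle, 37 C/5% CO2; cpd in DMSO pinned; 23 h exposure; CellTiter-Fluor, 1 h; fluorescence.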

[2] = Nuclear factor erythroid 2-related factor 2/antioxidant responsive element (Nrf2/ARE) small molecule agonists: luciferase reporter gene qHTS assay in human keratinocytes (AID 1919969); note: nearly all actives have a fitted effect of over 35% in size; note: potency is the fitted concentration of half-maximal effect
[3] = biological target: Gonadotropin-releasing hormone receptor (Homo sapiens) (UniProt P30968); assay: Human gonadotropin-releasing hormone receptor (GnRHR) small molecule agonists, calcium flux assay in GnRHR-HEK293 cells (AID 1920063); note: nearly all actives have a fitted effect of over 35% in size
Chain of Gonadotropin-releasing hormone receptor (Homo sapiens) (P30968 whole entry, looked up): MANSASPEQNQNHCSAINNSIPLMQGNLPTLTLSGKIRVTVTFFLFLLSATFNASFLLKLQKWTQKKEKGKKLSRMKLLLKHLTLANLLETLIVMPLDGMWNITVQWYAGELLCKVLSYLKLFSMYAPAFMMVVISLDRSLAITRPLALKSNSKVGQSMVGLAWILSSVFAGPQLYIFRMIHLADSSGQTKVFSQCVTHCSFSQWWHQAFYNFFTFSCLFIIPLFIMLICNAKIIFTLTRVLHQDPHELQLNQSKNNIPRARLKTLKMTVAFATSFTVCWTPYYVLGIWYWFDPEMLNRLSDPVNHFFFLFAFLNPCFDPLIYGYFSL
Procedure, shortened: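 GnRHR-HEK293, 1500 cells/well, 18 h 37 C/5% CO2; Ca dye 1 h 37 C; cpd pinned (DMSO), agonist mode; kinetic FL 480/540, 3 min, 1 s reads; 15 conc, n=3.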

[4] = biological target: KiSS-1 receptor (Homo sapiens) (UniProt Q969F8); assay: Human kisspeptin (KISS1R) small molecule agonists, calcium flux assay in KISS1R-HEK293 cells (AID 1920064; active = well fitted curve in the direction sought with a large enough effect in the repeat runs; an effect the other way counts as inactive or inconclusive)
Chain of KiSS-1 receptor (Homo sapiens) (Q969F8 whole entry, looked up): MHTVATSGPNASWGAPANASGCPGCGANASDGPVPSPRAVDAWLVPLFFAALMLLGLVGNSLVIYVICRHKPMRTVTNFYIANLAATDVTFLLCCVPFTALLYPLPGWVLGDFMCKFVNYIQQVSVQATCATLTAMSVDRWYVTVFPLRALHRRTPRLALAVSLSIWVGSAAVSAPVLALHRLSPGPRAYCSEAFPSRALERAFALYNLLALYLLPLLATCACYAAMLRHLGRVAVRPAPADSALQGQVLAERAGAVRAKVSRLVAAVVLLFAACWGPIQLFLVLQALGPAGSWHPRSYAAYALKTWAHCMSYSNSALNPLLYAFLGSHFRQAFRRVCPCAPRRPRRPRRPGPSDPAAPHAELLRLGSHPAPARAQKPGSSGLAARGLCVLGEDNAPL
Procedure, shortened: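 Stable human KISS1R HEK293 line; 18 h plating, 37 C/5% CO2; calcium dye 1 h 37 C; compound pin transfer; kinetic fluorescence Ex/Em 480/540, 3 min.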

[5] = G protein-coupled receptor (GPCR) small molecule agonists, calcium flux assay: HEK293 wild type cell line counter screen (AID 1920065)
Procedure, shortened: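 Kinetic fluorescence at Ex/Em 480/540, recorded every second over 3 min, served as the read-out after compound addition. Each compound was tested at 15 concentrations in triplicate on cells pre-loaded with calcium dye for 1 h.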

[6] = p53 small molecule agonists, cell-based qHTS assay with human liver microsomes (AID 1963577);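 note: p53 response element beta-lactamase reporter cells with liver microsomes plus NADPH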
Procedure, shortened: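 Steps: plate p53RE-bla cells, incubate 5 h at 37 C; add compound in DMSO; add microsomes (0.5 mg/mL final) and NADPH (0.5 mg/mL final); incubate 16 h at 37 C; add LiveBLAzer, 2 h RT; read fluorescence.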

[7] = p53 small molecule agonists, cell-based qHTS assay with rat liver microsomes (AID 1963578)
Procedure, shortened: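 Metabolic activation is supplied by rat liver microsomes with NADPH (each 0.5 mg/mL final). p53RE-bla cells incubate with compound 16 h at 37 C; reporter activity is measured by LiveBLAzer fluorescence.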

[8] = p53 small molecule agonists, cell-based qHTS assay with human liver microsomes: qHTS cell viability counter screen (AID 1963579); note: nearly all actives have a fitted effect of over 45% in size
Procedure, shortened: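 After the 460/530 nm beta-lactamase read, CellTiter-Glo was added to the same wells and luminescence measured after 30 min at room temperature, giving viability of p53RE-bla cells treated 16 h with compounds plus microsomes and NADPH.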

[9] = p53 small molecule agonists, cell-based qHTS assay with rat liver microsomes: qHTS cell viability counter screen (AID 1963580); note: nearly all actives have a fitted effect of over 45% in size
Procedure, shortened: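 HCT-116 p53RE-bla, 4,000 cells/well, 5 h pre-incubation; cpd + rat liver microsomes 0.5 mg/mL + NADPH 0.5 mg/mL (final); 16 h, 37 C; CellTiter-Glo, 30 min RT; luminescence.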

[10] = p53 small molecule agonists, cell-based qHTS assay: qHTS cell viability counter screen (AID 1963581); note: nearly all actives have a fitted effect of over 45% in size
Procedure, shortened: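 HCT-116 p53RE-bla cells, 4,000/well, plated 5 h before compound pin transfer; 16 h at 37 C; bla substrate 2 h RT; then CellTiter-Glo, 30 min RT, luminescence.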

[11] = biological target: 5-hydroxytryptamine receptor 2A (Homo sapiens) (UniProt P28223); assay: 5-hydroxytryptamine receptor 2A (HTR2A) small molecule antagonists, cell-based qHTS assay (AID 1963586); note: nearly all actives have a fitted effect of over 45% in size
Chain of 5-hydroxytryptamine receptor 2A (Homo sapiens) (P28223 whole entry, looked up): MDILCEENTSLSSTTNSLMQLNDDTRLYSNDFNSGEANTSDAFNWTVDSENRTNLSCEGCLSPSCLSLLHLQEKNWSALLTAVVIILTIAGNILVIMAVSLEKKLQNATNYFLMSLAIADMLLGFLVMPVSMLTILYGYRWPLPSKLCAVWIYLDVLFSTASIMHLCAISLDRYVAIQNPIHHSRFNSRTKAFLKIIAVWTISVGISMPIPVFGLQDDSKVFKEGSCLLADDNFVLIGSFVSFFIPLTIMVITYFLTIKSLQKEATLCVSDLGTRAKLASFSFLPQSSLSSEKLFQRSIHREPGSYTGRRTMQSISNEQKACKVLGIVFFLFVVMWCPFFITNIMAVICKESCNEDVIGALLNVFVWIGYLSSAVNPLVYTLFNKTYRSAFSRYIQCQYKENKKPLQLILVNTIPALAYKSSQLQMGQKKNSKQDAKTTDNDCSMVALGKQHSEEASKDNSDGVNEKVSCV
Procedure, shortened: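 Antagonist-mode intracellular calcium assay: DOI (4 nM) added after 5 min compound pre-incubation at room temperature to dye-loaded HTR2A-CHO cells. Fluorescence followed for 3 min, sampled every second.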

[12] = biological target: 5-hydroxytryptamine receptor 2A (Homo sapiens) (UniProt P28223); assay: 5-hydroxytryptamine receptor 2A (HTR2A) small molecule agonists, cell-based qHTS assay (AID 1963587); note: nearly all actives have a fitted effect of over 30% in size
Procedure, shortened: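 Kinetic calcium-flux fluorescence (2 min, 1 sec intervals) after compound addition in agonist mode. HTR2A-CHO cells were cultured 18 h, then dye-loaded 1 h at 37 C.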

[13] = biological target: Muscarinic acetylcholine receptor M1 (Homo sapiens) (UniProt P11229); assay: Cholinergic receptor muscarinic 1 (CHRM1) small molecule antagonists, cell-based qHTS assay (AID 1963588); note: nearly all actives have a fitted effect of over 40% in size
Chain of Muscarinic acetylcholine receptor M1 (Homo sapiens) (P11229 whole entry, looked up): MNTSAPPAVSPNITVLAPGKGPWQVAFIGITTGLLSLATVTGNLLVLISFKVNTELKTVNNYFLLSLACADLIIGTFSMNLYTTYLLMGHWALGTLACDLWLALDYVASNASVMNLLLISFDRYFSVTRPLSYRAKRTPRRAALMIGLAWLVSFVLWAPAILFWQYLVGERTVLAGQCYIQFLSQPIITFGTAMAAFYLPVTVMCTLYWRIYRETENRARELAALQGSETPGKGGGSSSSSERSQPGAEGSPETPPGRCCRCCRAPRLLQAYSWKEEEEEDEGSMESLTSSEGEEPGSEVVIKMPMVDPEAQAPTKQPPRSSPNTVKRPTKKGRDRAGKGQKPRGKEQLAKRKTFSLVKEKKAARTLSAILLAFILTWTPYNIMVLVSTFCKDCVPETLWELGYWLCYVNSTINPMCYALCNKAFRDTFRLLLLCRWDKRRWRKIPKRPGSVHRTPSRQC
Procedure, shortened: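 CHRM1-CHO calcium-flux assay, antagonist mode. Cells were seeded 18 h, dye-loaded 1 h at 37 C and given compound for 5 min at RT, then acetylcholine was added at 50nM. FDSS fluorescence was read 3 min; 15 concentrations, three runs.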

[14] = biological target: Muscarinic acetylcholine receptor M1 (Homo sapiens) (UniProt P11229); assay: Cholinergic receptor muscarinic 1 (CHRM1) small molecule agonists, cell-based qHTS assay (AID 1963589); note: nearly all actives have a fitted effect of over 35% in size
Procedure, shortened: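 Human M1 in stable CHO line; 18 h plating, 1 h dye load 37 C; cpd added (agonist mode); Ca2+ fluorescence kinetic read, 1 s intervals; 15 conc, 3 runs.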

[15] = biological target: D(2) dopamine receptor (Homo sapiens) (UniProt P14416); assay: Dopamine D2 receptor (DRD2) small molecule agonists, cell-based qHTS assay (AID 1963594); note: nearly all actives have a fitted effect of over 35% in size
Chain of D(2) dopamine receptor (Homo sapiens) (P14416 whole entry, looked up): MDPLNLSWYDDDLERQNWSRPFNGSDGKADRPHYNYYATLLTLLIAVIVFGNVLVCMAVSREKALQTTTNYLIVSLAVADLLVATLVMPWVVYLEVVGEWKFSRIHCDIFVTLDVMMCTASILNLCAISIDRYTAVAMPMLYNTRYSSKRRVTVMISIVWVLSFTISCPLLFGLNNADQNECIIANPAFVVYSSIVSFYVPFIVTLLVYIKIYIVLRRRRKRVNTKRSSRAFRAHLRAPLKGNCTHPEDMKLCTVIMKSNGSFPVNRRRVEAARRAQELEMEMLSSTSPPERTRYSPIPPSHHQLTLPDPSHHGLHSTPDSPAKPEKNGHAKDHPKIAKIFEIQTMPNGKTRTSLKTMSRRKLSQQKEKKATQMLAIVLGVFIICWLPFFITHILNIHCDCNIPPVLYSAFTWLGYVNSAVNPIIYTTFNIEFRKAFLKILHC
Procedure, shortened: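 cAMP accumulation in DRD2-HEK293 cells measured by HTRF after 1 h detection; compounds added 10 min before NKH477 (200nM […]) forskolin-analogue stimulation, 30 min at room temperature, with Ro20-1724 present at 0.1 mM final.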

[16] = biological target: D(2) dopamine receptor (Homo sapiens) (UniProt P14416); assay: Dopamine D2 receptor (DRD2) small molecule antagonists, cell-based qHTS assay (AID 1963595; active = well fitted inhibition curve with a large enough effect in the signal ratio in the repeat runs, with a control signal flat; the % refers to the signal ratio)
Procedure, shortened: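 HTRF cAMP read-out at 665 and 620 nm emission (340 nm excitation). Antagonist mode: compounds were tested against 12 nM quinpirole in DRD2-HEK293 cells, with 200 nM NKH477 raising cAMP and 0.1 mM Ro20-1724 blocking its breakdown.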

[17] = cAMP Responsive Elements (CRE) small molecule agonists, cell-based qHTS assay (AID 1963590)
Procedure, shortened: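 HEK 293T CRE-bla, 2,000 cells/well, 18 h preincubation 37 C/5% CO2; cpds (DMSO) pinned, 3 h; LiveBLAzer B/G FRET substrate, 2 h RT.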

[18] = biological target: Beta-2 adrenergic receptor (Homo sapiens) (UniProt P07550); assay: Adrenergic beta2 receptor (ADRB2) small molecule antagonists, cell-based qHTS assay (AID 1963592); note: series mostly up to about 92 µM; nearly all actives have a fitted effect of over 50% in size
Chain of Beta-2 adrenergic receptor (Homo sapiens) (P07550 whole entry, looked up): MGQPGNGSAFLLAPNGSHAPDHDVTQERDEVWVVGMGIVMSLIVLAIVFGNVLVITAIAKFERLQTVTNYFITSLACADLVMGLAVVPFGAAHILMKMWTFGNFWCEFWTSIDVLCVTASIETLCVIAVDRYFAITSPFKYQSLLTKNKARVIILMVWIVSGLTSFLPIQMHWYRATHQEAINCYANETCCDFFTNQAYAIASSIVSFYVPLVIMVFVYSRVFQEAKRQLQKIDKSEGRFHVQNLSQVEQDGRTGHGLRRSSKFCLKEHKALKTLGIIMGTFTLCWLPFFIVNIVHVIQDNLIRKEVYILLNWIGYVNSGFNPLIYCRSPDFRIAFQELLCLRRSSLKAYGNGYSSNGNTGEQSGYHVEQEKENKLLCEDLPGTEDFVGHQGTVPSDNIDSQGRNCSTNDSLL
Procedure, shortened: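 Cells (CHO, stable ADRB2 overexpression) incubated 18-20hr at 37C; compounds added from DMSO; agonist mix (1nM isoproterenol, 100uM IBMX, 25uM Ro-20-1724) added; 0.5hr RT; d2-cAMP and anti-cAMP-cryptate added; 1hr RT; 665/615 nm read.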

[19] = cAMP Responsive Elements (CRE) small molecule antagonists, cell-based qHTS assay (AID 1963591; active = well fitted inhibition curve with a large enough effect in the signal ratio in the repeat runs, not every such curve was filed as active; the % refers to the signal ratio; note: potency is the fitted concentration of half-maximal effect)
Procedure, shortened: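 Beta-lactamase reporter read by FRET substrate (LiveBLAzer B/G) after 2 h at room temperature. CRE-bla HEK293T cells had received compound plus 0.25 uM (final) NKH477 for 3 h at 37 °C.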

[20] = biological target: Beta-2 adrenergic receptor (Homo sapiens) (UniProt P07550); assay: Adrenergic beta2 receptor (ADRB2) small molecule agonists, cell-based qHTS assay (AID 1963593);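 note: CHO cells stably overexpressing human ADRB2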
Procedure, shortened: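 CHO cells stably over-expressing ADRB2 were plated overnight at 37C, then dosed with compounds plus a stimulation mix containing 100uM IBMX and 25uM Ro-20-1724 for 0.5hr at room temperature. cAMP was measured by HTRF competition, 1hr.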

Measured: Potency

CCCCc1nc2cccnc2n1Cc1ccc(-c2ccccc2-c2nnn[nH]2)cc1
not listed: [17] | [18] | [19] | [20]
inactive: all other assays above

CC(C)(C)c1cc(CCC(=O)OCCSCCOC(=O)CCc2cc(C(C)(C)C)c(O)c(C(C)(C)C)c2)cc(C(C)(C)C)c1O
not listed: [16] | [19] | [20]
inactive: all other assays above

COc1ccc(C(=O)c2ccc(OC)cc2O)c(O)c1
active: [2] 69.1 µM
not listed: [17] | [20]
inactive: all other assays above

CCCCC/C=C/CC(=O)OC
not listed: [19] | [20]
inactive: all other assays above

CCCCCOc1ccc(C2SC(=O)NC2=O)cc1OCC (stereo not given)
not listed: [17] | [18] | [19]
inactive: all other assays above

Cc1ccc(-n2nc(C(C)(C)C)cc2NC(=O)Nc2ccc(OCCN3CCOCC3)c3ccccc23)cc1
not listed: [17] | [18] | [19] | [20]
inactive: all other assays above

O=C(OCC1CO1)C1CCCCC1C(=O)OCC1CO1 (stereo not given)
active: [2] 68.7 µM
not listed: [16] | [17] | [19] | [20]
inactive: all other assays above

Oc1ccc(Oc2ccccc2)cc1
not listed: [17] | [19]
inactive: all other assays above

C=C/C(C)=C/C/C=C(\C)CCC=C(C)C
active: [2] 68.6 µM
not listed: [17] | [19]
inactive: all other assays above

CCOC(=O)Nc1ccc(NCc2ccc(F)cc2)nc1N
not listed: [15] | [19] | [20]
inactive: all other assays above

Cc1nc(-c2ccc(OCC(C)C)c(C#N)c2)sc1C(=O)O
active: [2] 0.0531 µM
not listed: [15] | [17] | [18] | [19] | [20]
inactive: all other assays above

CC(C)=CCC/C(C)=C/CC/C(C)=C/CO
active: [2] 68.6 µM
not listed: [19] | [20]
inactive: all other assays above

CCOC(=O)COc1cc(-n2ncc(C(F)(F)F)c(C)c2=O)c(F)cc1Cl
not listed: [17] | [19]
inactive: all other assays above

Nc1ccc(Cl)c([N+](=O)[O-])c1
active: [2] 54.5 µM
not listed: [17]
inactive: all other assays above

C=CC/C=C/C
not listed: [19] | [20]
inactive: all other assays above

CC(=O)OC(C)c1ccccc1 (stereo not given)
not listed: [19] | [20]
inactive: all other assays above

NC(=O)c1ncn([C@@H]2O[C@H](CO)[C@@H](O)[C@H]2O)c1N
not listed: [19] | [20]
inactive: all other assays above

CN1C(=O)N(c2ccccc2Br)Cc2cnc(Nc3ccc4c(c3)OCC(CO)O4)nc21 (stereo not given)
active: [1] 54.5 µM | [19] 57 µM
not listed: [16] | [17] | [18] | [20]
inactive: all other assays above

Cc1ccc2c(c1[N+](=O)[O-])C(=O)c1ccccc1C2=O
active: [2] 16.9 µM
not listed: [17]
inactive: all other assays above

O=C(O)Cc1csc(-c2ccc(Cl)cc2)n1
not listed: [17] | [18] | [19] | [20]
inactive: all other assays above

CCCCCCCC
not listed: [20]
inactive: all other assays above

CC1=NC(C)OC1C (stereo not given)
active: [2] 61.1 µM
not listed: [17] | [18] | [19] | [20]
inactive: all other assays above

C=CC(=O)OCCOC(=O)CCC(=O)O
active: [2] 61.1 µM
not listed: [17] | [19]
inactive: all other assays above

CC(CC(C)(C)C)CC(C)(C)CC(C)(C)C (stereo not given)
not listed: [17] | [20]
inactive: all other assays above

CCC1CCC(CCC(=O)O)C1 (stereo not given)
not listed: [17] | [20]
inactive: all other assays above

NC(=O)N(O)[C@@H]1C=C[C@H](Oc2cccc(Oc3ccc(F)cc3)c2)C1
active: [2] 61.1 µM
not listed: [15] | [17] | [19] | [20]
inactive: all other assays above

CCCCCCCCSCc1cc(C)c(O)c(CSCCCCCCCC)c1
active: [2] 61.1 µM
not listed: [17]
inactive: all other assays above

O=C(c1ccc(O)cc1)c1ccc(Cl)cc1
not listed: [17] | [19] | [20]
inactive: all other assays above

O=C1CCCN1CCO
not listed: [17] | [19]
inactive: all other assays above
